HCMV inh – human cytomegalovirus inhibition; activity change, negative = inhibition, % at 57.5 µM; actives 4.5% (n = 410,000); AID 1259415; HFF cells, HCMV-luciferase reporter, 72 h; hits give low values; in the data active = activity change below about -60%; inconclusive = no clear call, values can overlap the other calls; inactive = above about -39%; note: % is set by controls: 0 for no effect and ±100 for the full control effect
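Two compound doses tested in HFFs infected with HCMV-luciferase, MOI 1 PFU/cell, 72 h at 37C. Lysate luminescence read with OneGlo; data normalized against buffer-only and 10uM Salinomycin inhibitor controls.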
Lassa entry inh – inhibitors of Lassa virus binding or cell entry. Lassa virus pseudotype entry inhibition, cell reporter. Potency, µM (top dose mostly 37.9 µM), inactives show top-dose activity change, negative = inhibition, hits mostly inhibitors. actives 1.2% (n = 300,000); calls by dose curve; tested in HEK293 cells; note: potency is the fitted concentration of half-maximal effect; % is set by controls: 0 for no effect and ±100 for the full control effect; nearly all actives have a fitted effect of over 50% in size
Marburg entry inh – blocks Marburg virus binding to or entry into cells; Marburg virus pseudotyped entry inhibition, cell reporter; Potency, µM (top dose mostly 37.8 µM), for inactives: top-dose activity change, negative = inhibition, usual class: inhibitors; actives 1.8% (n = 300,000); calls by dose curve; tested in HEK293 cells; note: potency is the fitted concentration of half-maximal effect; % is set by controls: 0 for no effect and ±100 for the full control effect
FMDV antiviral – foot and mouth disease virus antiviral activity; FMDV antiviral cell-based qHTS; Potency, µM (titrated, usually from 57.9 µM), for the others: top-dose activity change, negative = inhibition, usual class: inhibitors; actives 1.2% (n = 410,000); AID 1159524; calls by dose curve; tested in HEK293T cells; note: read-out not given here; potency is the fitted concentration of half-maximal effect; % is set by controls: 0 for no effect and ±100 for the full control effect; nearly all actives have a fitted effect of over 45% in size
HCV inhibitor – HCV inhibition; Huh7.5.1 HCVcc-Cre infection, luciferase reporter, 44 h; Potency, µM (top dose mostly 41.8 µM), for inactives: top-dose activity change, negative = inhibition, actives largely listed as inhibitors; actives 3.4% (n = 340,000); active = well fitted inhibition curve with a large enough effect; inconclusive = small, poorly fitted or top-dose-only effect, or another doubt; inactive = no such curve, though single readings can be large or run the other way; note: potency is the fitted concentration of half-maximal effect; % is set by controls: 0 for no effect and ±100 for the full control effect
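After 44 h co-culture of compound, cells and HCVcc-Cre (~0.5 moi), substrate is added for 15 min at room temperature and luciferase measured over 15 sec. Cells were seeded at 1,000/well and pre-cultured 4 h.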
SARS PLpro yeast – inhibitors of SARS-CoV papain-like protease in yeast; S. cerevisiae expressing SARS-CoV PLpro, growth rescue; Potency, µM (highest dose often 32.9 µM), for inactives: top-dose activity, positive = growth rescue, hits mostly activators; actives 0.19% (n = 330,000); calls by dose curve; note: potency is the fitted concentration of half-maximal effect; 0% is about no effect; nearly all actives have a fitted effect of over 55% in size
Active calls of the source: *; u = inconclusive; x = no result shown; + = active, no number; ! = not confirmed by another sample; [ ] = dose if it differs, or a comment. Most compounds without a hit are left out; they make up all but 8% or so of the library.

SMILES | HCMV inh | Lassa entry inh | Marburg entry inh | FMDV antiviral | HCV inhibitor | SARS PLpro yeast
CC(=O)Nc1ccc(NC(=O)c2nc(S(=O)(=O)Cc3ccc(F)cc3)ncc2Cl)cc1 | -100* | u | u | 32µM* | x | x
CC(Cc1ccc(O)c(O)c1)(NN)C(=O)O (stereo not given) | x | x | x | 7% | x | x
CN(C)c1ccc(C(=S)NCc2ccco2)cc1 | 72 | u | u | 16µM* | 3% | -4%
CCOC(=O)c1scc(-c2ccccc2)c1S(=O)(=O)Nc1ccc(N(C)C)cc1 | -19 | -16%[46.1 µM] | x | -14% | x | x
COc1ccccc1Nc1nc(NCc2ccco2)c2ccccc2n1 | -99* | -20% | u | u | u | 2%
CC(=O)n1cc(N(C(=O)CCl)c2ccc(Cl)cc2)c2ccccc21 | x | x | x | 11µM* | 3.5µM* | -4%
CCCCNC(=O)c1nn(-c2ccc(C)cc2)c(=O)n(C)c1=O | -11 | 2%[46.1 µM] | x | 12% | x | x
Cc1ccccc1Nc1c(-c2ccccn2)nc2c(C)cccn12 | -40 | -19% | u | 0% | -23% | -7%
Fc1ccc(NC2=NCCCCC2)cc1 | -7 | x | -5%[46.1 µM] | -6% | -5% | -1%
CCOC(=O)c1ccc(N2C(=O)c3n[nH]c(-c4ccco4)c3C2c2ccc(OCC)cc2)cc1 (stereo not given) | -88* | u | 11µM* | u | x | x
CCCS(=O)(=O)Nc1ccc(Nc2c3ccccc3nc3ccccc23)c(OC)c1 | -76* | 0.71µM* | u | -14% | u | x
Cc1ccccc1Cc1c(C)nc2nc(SCC(=O)NCCCN3CCCC3)nn2c1C | -25 | 9%[46.1 µM] | u | -1% | u | -12%
COc1cccc(CNC(=O)c2cc(C)nc3c2c(C)nn3-c2cccc(F)c2)c1 | 15 | 1%[46.1 µM] | x | -10% | x | x
Cc1nc(N(CCO)C2CCCCC2)c2nnn(Cc3ccccc3)c2n1 | -15 | -10%[46.1 µM] | 10µM* | -18% | -12% | -2%
CCS(=O)(=O)N1CC(=O)N(c2ccc(C)c(C)c2)C(C)(C(=O)NC2CCCCC2)C1 (stereo not given) | 0 | 11%[46.1 µM] | x | -4% | x | x
O=C(CNC(=O)c1ccccc1)NCCCSc1ccccc1 | 29 | 2% | 0% | 39% | 1% | -8%
COc1ccc2c(c1)c(C(=O)O)c(C)n2-c1ccccc1 | 13 | -13% | 0%[46.1 µM] | -12% | u | -1%
S=C(c1cn(CCOc2ccccc2)c2ccccc12)N1CCCC1 | 1 | -23% | u | -18% | 11µM* | -6%
COc1ccc(NC(=O)CCN2CCN(c3ccc(F)cc3)CC2)cc1 | -76* | x | x | 1% | -4% | 1%
CC(=O)Nc1ccc(NC(=O)C2=COC3=NC(=O)N(Cc4ccccc4C)CCN23)cc1 | -35 | x | x | x | x | x
COc1ccc2cc(CN(C(=O)Nc3ccccc3OC)C3CCCC3)c(=O)[nH]c2c1 | 0 | u | 8.9µM* | -20% | u | 2%
COc1ccc(NC(=O)c2c(C)oc3ccc(O)c(CN4CCCC(C)C4)c23)cc1 (stereo not given) | -38 | -14%[46.1 µM] | u | -16% | x | x
CCCN1CCC(=NNc2ccc(S(=O)(=O)N3CCOCC3)cc2[N+](=O)[O-])CC1 | -73* | u | u | -7% | u | 1%
Cn1nnnc1SCc1nc2scc(-c3ccc(Cl)cc3)c2c(=O)[nH]1 | -70* | x | x | -19% | u | -1%
Cc1cccc(OCCOCCn2c(-c3ccc(Cl)cc3)nc3ccccc3c2=O)c1C | 37 | 16%[46.1 µM] | 0%[46.1 µM] | 6% | x | x
SMILES | HCMV inh | Lassa entry inh | Marburg entry inh | FMDV antiviral | HCV inhibitor | SARS PLpro yeast
O=C(Cc1ccc(Cl)cc1)N/N=C/c1ccc(O)c(O)c1 | -34 | x | x | -22% | x | x
COc1ccccc1-n1c(CNC(=O)c2ccc(S(=O)(=O)N3CCCCC3)cc2)n[nH]c1=S | -70* | 1% | 27% | -12% | 17% | -7%
C[N+](C)(C)CCOC(=O)CCC(=O)OCC[N+](C)(C)C | -77*! | -8% | u | -15% | -15% | x
CC(C)CO/N=C1\C[C@@H](O)[C@@H](O)[C@@H]2[C@@H]3C(=O)N(c4cccc(Oc5ccccc5)c4)C(=O)[C@@H]3CC[C@@H]12 | x | x | -1%[14.2 µM] | x | x | x
COc1cc(NC(=O)c2csc(N)n2)cc(C(=O)Nc2cccc(C(F)(F)F)c2)c1 | -67*! | x | x | 25µM* | u | -15%
CC1CCC(NC(=O)Cn2c3c(c(-c4ccccc4Cl)cc2=O)CCC3)CC1 (stereo not given) | -23 | x | x | u | 11µM* | -10%
COc1ccc(C(=O)Nc2ccc(Nc3ccccc3)cc2)cc1Br | -33 | -10% | -14%[46.1 µM] | u | 8.9µM* | x
CCCC(=O)NNC(=O)c1ccoc1C | -10 | u | 3% | -4% | 28% | 19%
OCCCNc1ncnc2[nH]ncc12 | -3 | -11%[46.1 µM] | 22%[46.1 µM] | -12% | -1% | x
Cc1cc(C)cc(NC(=S)/N=C(\N)Nc2nc(C)c3ccccc3n2)c1 | -79* | 6% | u | u | u | u
COc1ccc2nc(C)cc(Nc3ccc(C)cc3)c2c1 | -23 | u | u | -16% | u | -3%
CCN1CCN(C(c2ccccn2)c2c(NC(=O)c3ccccc3)sc(C)c2C)CC1 (stereo not given) | -32 | u | 10µM* | u | u | -6%
Cc1cccn2c(=O)cc(CSc3nnc(NC(=O)COc4ccccc4)s3)nc12 | 29 | 5%[46.1 µM] | x | -12% | x | -2%
NCCCCCc1cnc[nH]1 | x | x | x | -17% | x | x
C=C1CN2C(=NC(c3ccccc3)C(C(=O)OC)=C2C)O1 (stereo not given) | x | x | 0%[14.2 µM] | x | x | x
CCn1c(C)nc2cc(C(=O)OC(C(F)(F)C(F)F)C(F)(F)C(F)F)ccc21 | 1 | u | 14µM* | -11% | u | -33%
Cc1cc(C)c(NC(=O)Nc2ccccc2)c(C)n1 | -16 | x | x | -24% | 5% | 3%
COc1cc(O)c2c(=O)c(-c3ccc(O[C@@H]4O[C@H](CO)[C@@H](O)[C@H](O)[C@H]4O)cc3)coc2c1 | 67 | u | 10µM* | 31% | -13% | -3%
COc1ccc(C(=O)N[C@H](C(=O)Nc2nc3ccccc3[nH]2)C(C)C)cc1 | -86* | u | u | 14% | 7.1µM* | 0%
